Compounds with a hit are over-represented: about 1.8% of the library has one in this group of screens.
Beta apoptosis: blocks beta cell apoptosis | AID 435005 | protection from apoptosis, % (test concentration not listed) | INS-1E cytokine-induced death, ATP luminescence, 48 h; percent of positive-control rescue, neutral wells zero | 0.8% of 300,000 active;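 active = Every replicate reaches about 75%, or at least half do and their mean reaches it too, limit read from the data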;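 also: higher means more ATP so stronger rescue from cytokine killing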
Gli-Sufu block: Gli-Sufu pathway antagonism. inhibition, % at 5 µM. AID 588413. 0.74% of 340,000 active. Sufu-KO-LIGHT fibroblasts, Gli luciferase reporter luminescence;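 active = inhibition above about 55%, limit read from the data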
697 NFkB inh: inhibitors of the PMA/ionomycin-induced NF-kB reporter in 697 B cells; 697 B-cell NF-kB luciferase reporter, 16 h; inhibition, % at 4 µM; 0.33% of 330,000 active; AID 435022; in the data active = inhibition above about 35%
Jurkat NFkB inh: lowers PMA/ionomycin-induced NF-kB signal in Jurkat cells; PMA/ionomycin-induced NF-kB luciferase reporter, luminescence; inhibition, % at 4 µM; 0.53% of 330,000 active; in the data active = inhibition above about 50%
Gli antag conf: Gli-SUFU antagonism confirmation, single concentration; 40% of 2,500 active; Sufu-KO-LIGHT cells, Gli luciferase reporter, luminescence; AID 602428; inhibition, % at 5 µM; shares compounds with Gli-Sufu block;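 active = mean inhibition at 5 µM reaching about 45%, limit read from the data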
SufuKO cytotox: cytotoxicity counter-screen for Gli-SUFU antagonists; shares compounds with Gli-Sufu block; Sufu-KO-LIGHT cells cytotoxicity, ATP luminescence; cytotoxicity, % at 5 µM; 32% of 2,500 active; AID 651994;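 active = mean cytotoxicity at 5 µM above about 25%, limit read from the data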;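 also: cells exposed to compound overnight for roughly 16 to 18 hours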
Wnt3a counter: inhibits Wnt3a reporter, counter-screen for Gli-SUFU antagonists. shares compounds with Gli-Sufu block. Wnt-LIGHT cells, Wnt3a-driven luciferase reporter, luminescence. inhibition, % at 6.25 µM. 20% of 2,500 active. AID 651995;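 active = mean inhibition above about 25%, limit read from the data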
Numbers stand for hits.

`CC(C)(C)c1ccc(OCCCN2CCCC2)cc1` gave Beta apoptosis inactive, Gli-Sufu block 57.4, 697 NFkB inh inactive, Jurkat NFkB inh inactive, Gli antag conf inactive, SufuKO cytotox inactive and Wnt3a counter inactive.
Cc1cccc(C)c1NC(=O)CCCSc1nnnn1C was read as Gli-Sufu block inactive, 697 NFkB inh inactive and Jurkat NFkB inh inactive.
Screening COC(=O)c1ccc2nc(C)cc(Nc3ccccc3C)c2c1 returned Beta apoptosis inactive, Gli-Sufu block inactive, 697 NFkB inh inactive and Jurkat NFkB inh inactive.
O=C1OCC2=C1C(c1ccc(F)cc1)c1cc3c(cc1N2)OCO3 (stereo not drawn) was read as Gli-Sufu block 56, Gli antag conf 58, SufuKO cytotox 62 and Wnt3a counter inactive.
Screening Clc1ccc(-c2c[n+](Cc3cccc(Cl)c3)c3n2CCC3)cc1 returned Beta apoptosis inactive, Gli-Sufu block inactive, 697 NFkB inh inactive, Jurkat NFkB inh inactive, Gli antag conf 51.1, SufuKO cytotox 28.9 and Wnt3a counter inactive.
NC1=NC(=O)C(Cc2cc(Cl)ccc2Cl)S1 (stereo not drawn) was read as Beta apoptosis inactive, Gli-Sufu block inactive, 697 NFkB inh inactive and Jurkat NFkB inh inactive.
`COc1cc(/C=C2/NC(=O)N(Cc3ccccc3F)C2=O)ccc1Oc1ccc([N+](=O)[O-])cn1` gave Beta apoptosis inactive, Gli-Sufu block inactive, 697 NFkB inh inactive and Jurkat NFkB inh inactive.
Screening O=C(COc1ccc(-n2ccnc2)cc1)Nc1cccc(F)c1 returned Beta apoptosis inactive, Gli-Sufu block inactive, 697 NFkB inh inactive and Jurkat NFkB inh inactive.
`Cc1nnc(NC(=O)CN2CCN(Cc3ccccc3)CC2)s1` gave Beta apoptosis inactive, Gli-Sufu block inactive, 697 NFkB inh inactive and Jurkat NFkB inh inactive.
Screening CCOC(=O)CNC(=O)c1c(C)nn(-c2ccccc2)c1Cl returned Beta apoptosis inactive, Gli-Sufu block 94.7, 697 NFkB inh inactive, Jurkat NFkB inh inactive, Gli antag conf inactive, SufuKO cytotox inactive and Wnt3a counter inactive.
Screening CCOc1ccc(NC(=O)C2CCC(CNc3c(N4CCCCC4)c(=O)c3=O)CC2)cc1 (stereo not drawn) returned Beta apoptosis inactive, Gli-Sufu block inactive, 697 NFkB inh inactive and Jurkat NFkB inh inactive.
CCOC(=O)C1=NNC2C(=O)N(CC)C(=O)C12 (stereo not drawn) was read as Beta apoptosis inactive, Gli-Sufu block inactive, 697 NFkB inh inactive and Jurkat NFkB inh inactive.
Cc1ccc(C(=O)N2CCCC(N(C)Cc3ccccc3)C2)s1 (stereo not drawn) was read as Beta apoptosis inactive, Gli-Sufu block 95, 697 NFkB inh inactive, Jurkat NFkB inh inactive, Gli antag conf inactive, SufuKO cytotox inactive and Wnt3a counter inactive.
Screening COc1ccc(OCC(=O)NC2CCCN(Cc3ccc(Cl)cc3)C2)cc1 (stereo not drawn) returned Beta apoptosis inactive, Gli-Sufu block inactive, 697 NFkB inh inactive, Jurkat NFkB inh inactive, Gli antag conf inactive, SufuKO cytotox inactive and Wnt3a counter inactive.
Screening COc1ccc(S(=O)(=O)N2CCC(C(=O)N3CCc4ccccc4C3)CC2)cc1Cl returned Gli-Sufu block inactive, 697 NFkB inh inactive and Jurkat NFkB inh inactive.
`O=C(CSc1nc2ccccc2c(=O)n1-c1ccccc1)N1CCc2ccccc2C1` gave Beta apoptosis 100.3, Gli-Sufu block 66.7, 697 NFkB inh inactive, Jurkat NFkB inh inactive, Gli antag conf 73.8, SufuKO cytotox 39.6 and Wnt3a counter inactive.
`Cc1cc(C)nc(NN2C(=O)/C(=C/c3ccc(O)cc3)SC2=S)n1` gave Beta apoptosis inactive, Gli-Sufu block 56, 697 NFkB inh inactive, Jurkat NFkB inh inactive, Gli antag conf inactive, SufuKO cytotox inactive and Wnt3a counter inactive.
`Cc1cccc(NC(=O)c2cnn(-c3ccc(F)cc3)c2C2CCNCC2)c1C` gave Beta apoptosis inactive, Gli-Sufu block inactive, 697 NFkB inh inactive, Jurkat NFkB inh inactive, Gli antag conf inactive, SufuKO cytotox inactive and Wnt3a counter inactive.
CCCCNS(=O)(=O)c1ccc(S(=O)(=O)NCc2ccncc2)cc1 was read as Gli-Sufu block 56.8, 697 NFkB inh inactive, Jurkat NFkB inh inactive, Gli antag conf 59.4, SufuKO cytotox 36.8 and Wnt3a counter inactive.
For CC(=O)NCCC(=O)Nc1nc(-c2cccs2)c(-c2cccs2)s1 the results were Beta apoptosis inactive, Gli-Sufu block inactive, 697 NFkB inh inactive, Jurkat NFkB inh inactive, Gli antag conf inactive, SufuKO cytotox inactive and Wnt3a counter inactive.
O=C(CNc1cccc2ccccc12)N/N=C/c1ccc([N+](=O)[O-])cc1 was read as Beta apoptosis inactive, Gli-Sufu block inactive, 697 NFkB inh inactive and Jurkat NFkB inh inactive.
CCc1nnc(NC(=O)c2cc(S(=O)(=O)N(CC)CC)ccc2Cl)s1 was read as Beta apoptosis inactive, Gli-Sufu block inactive, 697 NFkB inh inactive and Jurkat NFkB inh inactive.
COc1ccc(-c2noc(-c3ccccc3-c3ccccc3)n2)cc1 was read as Beta apoptosis inactive, Gli-Sufu block inactive, 697 NFkB inh inactive and Jurkat NFkB inh inactive.
`Cc1ccc(CS(=O)(=O)CCC(=O)NCCC2=CCCCC2)cc1` gave Beta apoptosis inactive, Gli-Sufu block inactive, 697 NFkB inh inactive and Jurkat NFkB inh inactive.
Screening COC(=O)[C@@]1(Cc2ccc(OC)cc2)[C@@H]2C(=CC(=O)[C@H]2CC(=O)C(=O)N(C)C)CN1C(=O)c1ccccc1 returned Beta apoptosis inactive, Gli-Sufu block inactive, 697 NFkB inh inactive and Jurkat NFkB inh inactive.
Screening COc1ccc(NC(=O)c2oc3ccccc3c2NC(=O)c2ccco2)cc1 returned Beta apoptosis inactive, Gli-Sufu block inactive, 697 NFkB inh inactive and Jurkat NFkB inh inactive.
`O=C(CSc1nnnn1-c1ccc(Cl)cc1)Nc1cccnc1Cl` gave Beta apoptosis inactive, Gli-Sufu block inactive, 697 NFkB inh inactive and Jurkat NFkB inh inactive.
`CC(=O)OCc1cc(-c2nc3ccccc3[nH]c2=O)nn1-c1ccc(Cl)cc1` gave Beta apoptosis inactive, Gli-Sufu block inactive, 697 NFkB inh inactive, Jurkat NFkB inh inactive, Gli antag conf inactive, SufuKO cytotox inactive and Wnt3a counter inactive.
For CC(=O)c1c(-c2ccc(Cl)cc2)c2ccccc2[nH]c1=O the results were Beta apoptosis inactive, Gli-Sufu block inactive, 697 NFkB inh inactive and Jurkat NFkB inh inactive.
COc1ccc(NC(=O)c2c(Nc3ccccc3)sc(C(=O)c3ccc(F)cc3)c2N)cc1 was read as Beta apoptosis 104, Gli-Sufu block 75, 697 NFkB inh inactive, Jurkat NFkB inh inactive, Gli antag conf 85, SufuKO cytotox 35 and Wnt3a counter 81.
Screening CN1C(=O)SC(Nc2cccc3ccccc23)C1=O (stereo not drawn) returned Beta apoptosis inactive, Gli-Sufu block inactive, 697 NFkB inh inactive and Jurkat NFkB inh inactive.

Screening results from PubChem BioAssay.
